# Measured values reported in the supplement of paper PMC4466140.
# Key:
# Assay in all cases: SPOT peptide array binding signal intensity (averaged, normalized) (arbitrary units (background-subtracted, floor 0; scale differs between SH3 domains)); higher = stronger binding of the SH3 domain to the peptide
# AgAbp1 = molecular target: AgAbp1
# Method in brief: (§1)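 Binding signal is given in arbitrary units that differ between domains and is the normalized, background-subtracted spot intensity averaged across replicates. Each GST-SH3 fusion from one of four yeast species was made in E. coli BL21(DE3), purified on glutathione Sepharose and incubated at 10 μg/ml overnight at 4°C on cellulose-bound synthetic 15-mer peptides in which cysteines were replaced by serines. Detection used anti-GST antibody, an HRP anti-mouse secondary and luminol, followed by imaging and Genespotter quantification.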
# AgBbc1 = molecular target: AgBbc1
# Method in brief: as §1
# AgBem1-D1 = molecular target: AgBem1-D1
# Method in brief: as §1
# AgBzz1-D1 = molecular target: AgBzz1-D1
# Method in brief: as §1
# AgBzz1-D2 = molecular target: AgBzz1-D2
# Method in brief: as §1
# AgCyk3 = molecular target: AgCyk3
# Method in brief: as §1
# AgFus1 = molecular target: AgFus1
# Method in brief: as §1
# AgHof1 = molecular target: AgHof1
# Method in brief: as §1
# AgHse1 = molecular target: AgHse1
# Method in brief: as §1
# AgLsb1 = molecular target: AgLsb1
# Method in brief: as §1
# AgLsb4 = molecular target: AgLsb4
# Method in brief: as §1
# AgMyo5 = molecular target: AgMyo5
# Method in brief: as §1
# AgNbp2 = molecular target: AgNbp2
# Method in brief: as §1
# AgRvs167 = molecular target: AgRvs167
# Method in brief: as §1
# AgSho1 = molecular target: AgSho1
# Method in brief: as §1
# AgSla1-D1-D2 = molecular target: AgSla1-D1-D2
# Method in brief: as §1
# AgSla1-D3 = molecular target: AgSla1-D3
# Method in brief: as §1
# CaAbp1-D1 = molecular target: CaAbp1-D1
# Method in brief: as §1
# CaAbp1-D2 = molecular target: CaAbp1-D2
# Method in brief: as §1
# CaBbc1 = molecular target: CaBbc1
# Method in brief: as §1
# CaBem1-D1 = molecular target: CaBem1-D1
# Method in brief: as §1
# CaBzz1-D1 = molecular target: CaBzz1-D1
# Method in brief: as §1
# CaBzz1-D2 = molecular target: CaBzz1-D2
# Method in brief: as §1
# CaCyk3 = molecular target: CaCyk3
# Method in brief: as §1
# CaFus1 = molecular target: CaFus1
# Method in brief: as §1
# CaHof1 = molecular target: CaHof1
# Method in brief: as §1
# CaHse1 = molecular target: CaHse1
# Method in brief: as §1
# CaLsb1 = molecular target: CaLsb1
# Method in brief: as §1
# CaLsb4 = molecular target: CaLsb4
# Method in brief: as §1
# CaMyo5 = molecular target: CaMyo5
# Method in brief: as §1
# CaNbp2 = molecular target: CaNbp2
# Method in brief: as §1
# CaRvs167 = molecular target: CaRvs167
# Method in brief: as §1
# CaRvs167-3 = molecular target: CaRvs167-3
# Method in brief: as §1
# CaSho1 = molecular target: CaSho1
# Method in brief: as §1
# CaSla1-D1-D2 = molecular target: CaSla1-D1-D2
# Method in brief: as §1
# CaSla1-D3 = molecular target: CaSla1-D3
# Method in brief: as §1
# ScAbp1 = molecular target: ScAbp1
# Method in brief: as §1
# ScBbc1 = molecular target: ScBbc1
# Method in brief: as §1
# ScBem1-D1 = molecular target: ScBem1-D1
# Method in brief: as §1
# ScBzz1-D1 = molecular target: ScBzz1-D1
# Method in brief: as §1
# ScBzz1-D2 = molecular target: ScBzz1-D2
# Method in brief: as §1
# ScCyk3 = molecular target: ScCyk3
# Method in brief: as §1
# ScFus1 = molecular target: ScFus1
# Method in brief: as §1
# ScHof1 = molecular target: ScHof1
# Method in brief: as §1
# ScHse1 = molecular target: ScHse1
# Method in brief: as §1
# ScLsb1 = molecular target: ScLsb1
# Method in brief: as §1
# ScLsb2 = molecular target: ScLsb2
# Method in brief: as §1
# ScLsb3 = molecular target: ScLsb3
# Method in brief: as §1
# ScLsb4 = molecular target: ScLsb4
# Method in brief: as §1
# ScMyo3 = molecular target: ScMyo3
# Method in brief: as §1
# ScMyo5 = molecular target: ScMyo5
# Method in brief: as §1
# ScNbp2 = molecular target: ScNbp2
# Method in brief: as §1
# ScPex13 = molecular target: ScPex13
# Method in brief: as §1
# ScRvs167 = molecular target: ScRvs167
# Method in brief: as §1
# ScSho1 = molecular target: ScSho1
# Method in brief: as §1
# ScSla1-D1-D2 = molecular target: ScSla1-D1-D2
# Method in brief: as §1
# ScSla1-D3 = molecular target: ScSla1-D3
# Method in brief: as §1
# SpAbp1-D1 = molecular target: SpAbp1-D1
# Method in brief: as §1
# SpBbc1 = molecular target: SpBbc1
# Method in brief: as §1
# SpBzz1-D1 = molecular target: SpBzz1-D1
# Method in brief: as §1
# SpBzz1-D2 = molecular target: SpBzz1-D2
# Method in brief: as §1
# SpCyk3 = molecular target: SpCyk3
# Method in brief: as §1
# SpHof1 = molecular target: SpHof1
# Method in brief: as §1
# SpHof1-2 = molecular target: SpHof1-2
# Method in brief: as §1
# SpHof1-3 = molecular target: SpHof1-3
# Method in brief: as §1
# SpHse1 = molecular target: SpHse1
# Method in brief: as §1
# SpLsb1 = molecular target: SpLsb1
# Method in brief: as §1
# SpLsb4 = molecular target: SpLsb4
# Method in brief: as §1
# SpMyo1 = molecular target: SpMyo1
# Method in brief: as §1
# SpNbp2 = molecular target: SpNbp2
# Method in brief: as §1
# SpPex13 = molecular target: SpPex13
# Method in brief: as §1
# SpRvs167 = molecular target: SpRvs167
# Method in brief: as §1
# SpSla1-D1-D2 = molecular target: SpSla1-D1-D2
# Method in brief: as §1
# SpSla1-D3 = molecular target: SpSla1-D3
# Method in brief: as §1
binder,measurement,setting,value
NENKKLPPAPTVFGL,SPOT peptide array binding signal intensity,AgAbp1,≤ 0
same,SPOT peptide array binding signal intensity,AgBbc1,≤ 0
same,SPOT peptide array binding signal intensity,AgBem1-D1,≤ 0
same,SPOT peptide array binding signal intensity,AgBzz1-D1,27
same,SPOT peptide array binding signal intensity,AgBzz1-D2,35
same,SPOT peptide array binding signal intensity,AgCyk3,≤ 0
same,SPOT peptide array binding signal intensity,AgFus1,≤ 0
same,SPOT peptide array binding signal intensity,AgHof1,19.5
same,SPOT peptide array binding signal intensity,AgHse1,72
same,SPOT peptide array binding signal intensity,AgLsb1,≤ 0
same,SPOT peptide array binding signal intensity,AgLsb4,25
same,SPOT peptide array binding signal intensity,AgMyo5,≤ 0
same,SPOT peptide array binding signal intensity,AgNbp2,≤ 0
same,SPOT peptide array binding signal intensity,AgRvs167,6.17
same,SPOT peptide array binding signal intensity,AgSho1,1550
same,SPOT peptide array binding signal intensity,AgSla1-D1-D2,4
same,SPOT peptide array binding signal intensity,AgSla1-D3,1.5
same,SPOT peptide array binding signal intensity,CaAbp1-D1,≤ 0
same,SPOT peptide array binding signal intensity,CaAbp1-D2,3
same,SPOT peptide array binding signal intensity,CaBbc1,≤ 0
same,SPOT peptide array binding signal intensity,CaBem1-D1,≤ 0
same,SPOT peptide array binding signal intensity,CaBzz1-D1,3.5
same,SPOT peptide array binding signal intensity,CaBzz1-D2,1.5
same,SPOT peptide array binding signal intensity,CaCyk3,≤ 0
same,SPOT peptide array binding signal intensity,CaFus1,36.5
same,SPOT peptide array binding signal intensity,CaHof1,0.25
same,SPOT peptide array binding signal intensity,CaHse1,≤ 0
same,SPOT peptide array binding signal intensity,CaLsb1,1.5
same,SPOT peptide array binding signal intensity,CaLsb4,≤ 0
same,SPOT peptide array binding signal intensity,CaMyo5,≤ 0
GDHPKGPPPPPPPDE,SPOT peptide array binding signal intensity,AgAbp1,≤ 0
same,SPOT peptide array binding signal intensity,AgBbc1,1
same,SPOT peptide array binding signal intensity,AgBem1-D1,≤ 0
same,SPOT peptide array binding signal intensity,AgBzz1-D1,870
same,SPOT peptide array binding signal intensity,AgBzz1-D2,85
same,SPOT peptide array binding signal intensity,AgCyk3,≤ 0
same,SPOT peptide array binding signal intensity,AgFus1,3.5
same,SPOT peptide array binding signal intensity,AgHof1,≤ 0
same,SPOT peptide array binding signal intensity,AgHse1,≤ 0
same,SPOT peptide array binding signal intensity,AgLsb1,≤ 0
same,SPOT peptide array binding signal intensity,AgLsb4,11.5
same,SPOT peptide array binding signal intensity,AgMyo5,1360
same,SPOT peptide array binding signal intensity,AgNbp2,9
same,SPOT peptide array binding signal intensity,AgRvs167,0.167
same,SPOT peptide array binding signal intensity,AgSho1,11
same,SPOT peptide array binding signal intensity,AgSla1-D1-D2,6
same,SPOT peptide array binding signal intensity,AgSla1-D3,358
same,SPOT peptide array binding signal intensity,CaAbp1-D1,≤ 0
same,SPOT peptide array binding signal intensity,CaAbp1-D2,≤ 0
same,SPOT peptide array binding signal intensity,CaBbc1,≤ 0
same,SPOT peptide array binding signal intensity,CaBem1-D1,≤ 0
same,SPOT peptide array binding signal intensity,CaBzz1-D1,3200
same,SPOT peptide array binding signal intensity,CaBzz1-D2,2040
same,SPOT peptide array binding signal intensity,CaCyk3,≤ 0
same,SPOT peptide array binding signal intensity,CaFus1,≤ 0
same,SPOT peptide array binding signal intensity,CaHof1,0.25
same,SPOT peptide array binding signal intensity,CaHse1,6.5
same,SPOT peptide array binding signal intensity,CaLsb1,≤ 0
same,SPOT peptide array binding signal intensity,CaLsb4,5.5
same,SPOT peptide array binding signal intensity,CaMyo5,41
same,SPOT peptide array binding signal intensity,CaNbp2,≤ 0
same,SPOT peptide array binding signal intensity,CaRvs167,≤ 0
same,SPOT peptide array binding signal intensity,CaRvs167-3,1.25
same,SPOT peptide array binding signal intensity,CaSho1,≤ 0
same,SPOT peptide array binding signal intensity,CaSla1-D1-D2,≤ 0
same,SPOT peptide array binding signal intensity,CaSla1-D3,1.75
same,SPOT peptide array binding signal intensity,ScAbp1,≤ 0
same,SPOT peptide array binding signal intensity,ScBbc1,2.5
same,SPOT peptide array binding signal intensity,ScBem1-D1,≤ 0
same,SPOT peptide array binding signal intensity,ScBzz1-D1,4000
same,SPOT peptide array binding signal intensity,ScBzz1-D2,31.5
same,SPOT peptide array binding signal intensity,ScCyk3,≤ 0
same,SPOT peptide array binding signal intensity,ScFus1,2.5
same,SPOT peptide array binding signal intensity,ScHof1,≤ 0
same,SPOT peptide array binding signal intensity,ScHse1,7.5
same,SPOT peptide array binding signal intensity,ScLsb1,≤ 0
same,SPOT peptide array binding signal intensity,ScLsb2,≤ 0
same,SPOT peptide array binding signal intensity,ScLsb3,≤ 0
same,SPOT peptide array binding signal intensity,ScLsb4,≤ 0
same,SPOT peptide array binding signal intensity,ScMyo3,1390
same,SPOT peptide array binding signal intensity,ScMyo5,1300
same,SPOT peptide array binding signal intensity,ScNbp2,≤ 0
same,SPOT peptide array binding signal intensity,ScPex13,≤ 0
same,SPOT peptide array binding signal intensity,ScRvs167,0.333
same,SPOT peptide array binding signal intensity,ScSho1,≤ 0
same,SPOT peptide array binding signal intensity,ScSla1-D1-D2,≤ 0
same,SPOT peptide array binding signal intensity,ScSla1-D3,≤ 0
same,SPOT peptide array binding signal intensity,SpAbp1-D1,≤ 0
same,SPOT peptide array binding signal intensity,SpBbc1,1.25
same,SPOT peptide array binding signal intensity,SpBzz1-D1,42
same,SPOT peptide array binding signal intensity,SpBzz1-D2,1.5
same,SPOT peptide array binding signal intensity,SpCyk3,≤ 0
same,SPOT peptide array binding signal intensity,SpHof1,≤ 0
same,SPOT peptide array binding signal intensity,SpHof1-2,1.5
same,SPOT peptide array binding signal intensity,SpHof1-3,≤ 0
same,SPOT peptide array binding signal intensity,SpHse1,85.2
same,SPOT peptide array binding signal intensity,SpLsb1,0.5
same,SPOT peptide array binding signal intensity,SpLsb4,≤ 0
same,SPOT peptide array binding signal intensity,SpMyo1,1500
same,SPOT peptide array binding signal intensity,SpNbp2,≤ 0
same,SPOT peptide array binding signal intensity,SpPex13,2
same,SPOT peptide array binding signal intensity,SpRvs167,9
same,SPOT peptide array binding signal intensity,SpSla1-D1-D2,9
same,SPOT peptide array binding signal intensity,SpSla1-D3,≤ 0
